hcDAF-12 act: H. contortus DAF-12 nuclear receptor activators, primary screen, cell-based, luminescence, HEK293, lit1-tk-luc reporter | HEK293 hcDAF-12 lit1-tk-luc reporter; 0% DMSO, 100% Δ7-dafachronic acid | activation, % at 6.8 µM | hit rate 1.4% among 370,000 | AID 652067, 2013;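 active = activation above the mean of all tested compounds plus 3 SD, cut at about 5.5% in these data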;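 note: 100% = response to 3 µM Δ7-dafachronic acid high control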
hgDAF-12 ag: H. glycines DAF-12 receptor agonists, primary screen, cell-based, luminescence, HEK293, GAL4 fusion, UAS-luciferase; Nuclear hormone receptor DAF-12 (Heterodera glycines), GAL4 fusion; HEK293 GAL4-hgDAF12 UAS-luciferase reporter, agonist luminescence; normalized to butyrate control; activation, % at 6.8 µM; hit rate 1.8% among 370,000; AID 687014, 2013;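 active = activation above a cutoff set at the mean of all screened compounds plus 3 SD, cut at about 10% in these data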;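 note: 0% = DMSO wells and 100% = sodium butyrate wells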
DAX1 inh-1: DAX1 (NR0B1) inhibitors on StAR promoter, primary screen, cell-based, luminescence, SF-1 (NR5A1), full-length DAX-1. HEK293T StAR-luciferase reporter, SF-1/DAX-1 repression relief. inhibition, % at 6.8 µM. hit rate 1.1% among 370,000;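 active = inhibition above the mean over all tested compounds plus 3 SD, cut at about 3.6% in these data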;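 note: 0% = DAX-1 cells with DMSO and 100% = cells lacking DAX-1 with DMSO; higher inhibition means more luminescence from relief of DAX-1 repression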
DAX1 inh-2: DAX1 (NR0B1) inhibitors, primary screen, cell-based, HEK293, Gal4-DAX1, luciferase luminescence; Nuclear receptor subfamily 0 group B member 1 (Homo sapiens), P51843; HEK293 Gal4-DAX1 luciferase reporter; inhibition, % at 6.75 µM; hit rate 0.99% among 340,000; AID 504766, 2011;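 active = inhibition above the mean over all tested compounds plus 3 SD, cut at about 4.2% in these data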;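 note: 0% = DAX1-transfected cells with DMSO and 100% = empty-vector control cells with DMSO; inhibition shows as a rise in luminescence from relieved DAX1 repression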
Target sequence (P51843 207-470 limits assumed): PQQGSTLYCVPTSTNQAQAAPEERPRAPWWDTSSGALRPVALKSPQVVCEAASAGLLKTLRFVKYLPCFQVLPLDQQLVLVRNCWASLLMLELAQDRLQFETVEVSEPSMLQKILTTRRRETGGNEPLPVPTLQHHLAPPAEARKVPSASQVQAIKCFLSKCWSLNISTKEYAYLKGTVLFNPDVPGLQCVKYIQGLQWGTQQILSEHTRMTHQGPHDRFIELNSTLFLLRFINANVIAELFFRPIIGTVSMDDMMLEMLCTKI
PolyA inh: polyadenylation inhibitors in yeast reporter cells, primary screen, luminescence, S. cerevisiae. S. cerevisiae SKY197-pL101 polyadenylation reporter, beta-gal luminescence; efflux-impaired pdr1/pdr3 knockout yeast; score 100 = 6 SD above DMSO. activity score, % at 12 µM. hit rate 0.02% among 300,000. AID 1875, 2009;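 active = lowest replicate activity score at least 50, where 100 means six control SD above control mean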;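 note: yeast exposed to compound for 9 h at 30 °C; higher score means more reporter readthrough which indicates perturbed polyadenylation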
ssDAF-12 act: S. stercoralis DAF-12 nuclear receptor activators, primary screen, cell-based, luminescence, HEK293, GRIP1 co-expression, lit1-tk-luc; HEK293 ssDAF-12/GRIP1 lit1-tk-luc reporter; % of 3 µM dafachronic acid response; activation, % at 6.8 µM; AID 652126, 2013; Nuclear hormone receptor DAF-12 (Strongyloides stercoralis); hit rate 1% among 370,000;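 active = activation above the mean over all tested compounds plus 3 SD, cut at about 0.9% in these data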;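 note: 0% = DMSO-only wells and 100% = 3 µM delta7-dafachronic acid wells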
The depositor's hits bear a star; . = no result shown. Hits are enriched below; roughly 4.1% of the tested compounds scored in any of these assays.

SMILES	hcDAF-12 act	hgDAF-12 ag	DAX1 inh-1	DAX1 inh-2	PolyA inh	ssDAF-12 act
CCOc1ccc(Nc2ccc(N3C(=O)CCC3=O)cc2[N+](=O)[O-])cc1	6.2*	2	0	2	-7	-1
NC(=O)C1CCN(C(=S)c2ccc(-c3ccc(Br)cc3)o2)CC1	0	12*	2	.	5	0
O=C(c1ccc2c3n(nc2c1)-c1ccccc1CO3)N1CCCCC1	6.5*	11*	3	-2	-13	0
Cc1occc1C(=O)Nc1ccc(Br)cc1F	2	12*	1	2	-18	0
O=C1c2cc(O)cc(O)c2C(=O)c2c1cc(O)c([C@@H](CO)CCO)c2O	6.1*	3	2	2	-13	0
N#CCc1cc2ccc3cccc4ccc(c1)c2c34	0	-2	0	7.0*	-5	-1
COC(=O)C1=C(C(=O)OC)[C@@]2([C@H](Cc3ccc(C)cc3)Nc3ccccc3)C=C[C@@H]1O2	-3	-2	.	.	.	-2
O=C(NNS(=O)(=O)c1ccc(Br)cc1)c1csnn1	0	0	0	5.1*	.	0
CCOC(=O)CCCNC(=O)OC1CC2CC1[C@H]1CCCCN1[C@H]2C (stereo not given in full)	-2	0	0	.	.	-1
COc1ccc(OC)c(-c2cc(C(=O)NCCCn3ccnc3)no2)c1	-1	-1	-1	-1	-10	-2
C#CCNC(=O)C[C@@H]1C[C@@]2(C(=O)OCC)CCCC=C2N(CCCCCCCC)C1=O	-1	1	2	.	.	-2
CN(C)c1ccc(C(=O)NCCc2ccccc2-c2ccccc2CCC(=O)NCc2ccccc2)cc1	-2	2	0	.	.	-2
COc1ccc(CC(=O)N2CCN(C(=O)c3ccc4nc(C)n(C5CCCC5)c4c3)CC2)cc1	-2	0	0	.	.	-2
CCOC(=O)c1cc2c(=O)c3ccccc3oc2nc1C	3	11*	1	2	-26	-1
CCN(CC(=O)NCc1ccncc1)S(=O)(=O)c1cc(Cl)ccc1Cl	-3	3	0	4.2*	4	-1
Cc1ccccc1C(=O)Nc1cc(S(=O)(=O)N2CCCCC2)ccc1N1CCN(C)CC1	1	-2	0	5.0*	7	0
N/C(=N\OC(=O)COc1ccc2ccccc2c1Br)c1ccccn1	2	10	2	0	-25	0
O=C(CCc1nc2ccccc2c(=O)[nH]1)NCc1ccccn1	-1	3	0	1	-9	-1
CC[C@H](NC(=O)[C@@H](Cc1ccccc1)NC(=O)[C@H]1O[C@@H](n2cnc3c(=O)[nH]c(N)nc32)[C@H](O)[C@@H]1O)c1ccccc1	-3	1	1	.	.	-1
CCCCSc1nnc2c(n1)[nH]c1ccccc12	0	7	1	1	4	0
CC(=O)Nc1ccc(Oc2cnc3ccccc3n2)cc1	-1	4	-1	-1	2	-1
Cn1c(C(=O)N[C@@H](C(=O)O)c2ccccc2)cc2cc(Cl)ccc21	5.9*	2	0	0	8	1
O=C(CN1C(=O)NC2(CCCC2)C1=O)NCCN1C(=O)S/C(=C\c2ccccc2F)C1=O	1	2	1	0	8	0
C/C(=N\NC(=O)c1c(Br)c(C)nn1C)c1ccc(NC(=O)c2ccoc2C)cc1	-1	12*	1	2	22	-1
C[C@@H]1CCCCO[C@@H](CN(C)Cc2ccncc2)[C@@H](C)CN([C@H](C)CO)C(=O)c2cc(NC(=O)c3ccccc3)ccc2O1	-2	-1	0	4.8*	.	-1
SMILES	hcDAF-12 act	hgDAF-12 ag	DAX1 inh-1	DAX1 inh-2	PolyA inh	ssDAF-12 act
C[C@@H]1NS(=O)(=O)c2ccc(F)cc2O[C@@H]1c1ccccc1	1	0	0	.	.	-2
COc1ccc(C(=O)NC2c3ccccc3-c3ccccc32)cc1	-1	0	0	-1	22	-1
N/C(=N\OC(=O)Cc1ccccc1)c1ccccn1	0	12*	1	0	9	-1
C(=N\Nc1nc(-c2ccccc2)cs1)/c1cccs1	5.8*	3	1	2	-13	0
COc1ccc(Nc2ccc(N3C(=O)CCCC3=O)cc2[N+](=O)[O-])cc1OC	-3	-3	-1	-1	0	-2
CC(=O)NCCc1nc2cc(NC(=O)c3ccc(Cl)cc3)ccc2n1C	2	11*	2	2	0	-1
C/C(=N\NC(=O)c1ccoc1C)c1cccc2ccccc12	3	13*	1	0	-9	0
COc1ccc(C(=O)Nc2ccc3[nH]ncc3c2)cc1	3	13*	2	-4	12	1
COC(=O)[C@]12C[C@H](CC(=O)NCC3CCCCC3)C(=O)N(CCc3ccc(OC)c(OC)c3)C1=C[C@H](C(C)C)O[C@@H]2C1CC1	-2	1	1	.	.	-1
O=C1N(c2ccccc2)CC2C(c3ccccc3)C(c3ccccc3)N3CCCC123 (stereo not given)	-3	-2	-3	.	.	-2
Nc1cc(N)nc(SCCOc2ccccc2F)n1	2	11*	0	1	18	0
Cc1ccc(NNC(=O)C(=O)N2CCCCC2)cc1	4	-1	2	-1	-15	-2
C=CCN1[C@H](C)COc2cc(F)ccc2S1(=O)=O	-1	2	0	.	.	-1
COC(=O)C1CN(Cc2ccccc2)CCS(=O)(=O)N1Cc1cn(Cc2ccccc2Br)nn1 (stereo not given)	0	3	-1	.	.	-1
CCOC(=O)N[C@H](C(=O)N1CCC[C@H]1C(=O)NCCc1ccccc1Cl)C1CCCCC1	4	-2	1	.	.	-1
COC(=O)C1=C(C)N(C)C(=NCc2ccc(OC)cc2)NC1c1cccc(F)c1 (stereo not given)	-1	-1	0	.	.	-1
Cc1ccccc1OCCCC(=O)NCc1ccco1	-2	1	-1	4.4*	7	-1
